This passage reports Potency results from PubChem BioAssay (Tox21).

Inconclusive results are not listed. The source holds several records for some structures; these can differ, active in one and inactive in another. Calls of active or inactive are those of the source. Unless noted, calls follow the shape of the full dose curve.

Experiment [1] has as its target Acetylcholinesterase (Homo sapiens) (UniProt P22303). In words: Acetylcholinesterase (AChE) small molecule antagonists: colormetric cell-based qHTS assay (AID 1347395). Also: nearly all actives have a fitted effect of over 30% in size. Also: potency is read from the fitted curve at half-maximal effect. A digest of the protocol: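 Colorimetric read-out: DTNB detects thiocholine released when cellular AChE in SH-SY5Y cells hydrolyses acetylthiocholine. Cells attached overnight, received compound for 30 min at 37 C, then substrate mix for 90 min at 37 C.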

The target is the same in experiment [2]. Nature of the experiment: Acetylcholinesterase (AChE) small molecule antagonists: enzyme-based qHTS assay (AID 1347397). Also: nearly all actives have a fitted effect of over 55% in size. Also: potency is read from the fitted curve at half-maximal effect. The settings on record: Potency: AChE enzyme activity inhibition; outcome: AChE enzyme activity inhibition. A digest of the protocol:
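Enzyme inhibition was scored from DTNB-detected thiocholine formed by recombinant human AChE acting on acetylthiocholine. The 30 min compound preincubation and 10 min substrate reaction were both run at room temperature, with DMSO as vehicle control.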
(In general: In qHTS, concentration-response curves come from the screen itself.)

Experiment [3] shares this target. In words: Acetylcholinesterase (AChE) small molecule antagonists: fluorescence cell-based qHTS assay (AID 1347398). Also: nearly all actives have a fitted effect of over 50% in size. Also: potency is read from the fitted curve at half-maximal effect. The settings on record: Potency: AChE activity; outcome: AChE activity. A digest of the protocol: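 Endogenous acetylcholinesterase of SH-SY5Y neuroblastoma cells is measured in situ. After overnight attachment and 30 min compound exposure, cells receive acetylthiocholine and Thiolite Green; fluorescence is read after 40 min at room temperature.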

Experiment [4] has the same target. In words: Acetylcholinesterase (AChE) small molecule antagonists: enzyme-based qHTS assay with human liver microsomes (AID 1347399). Also: nearly all actives have a fitted effect of over 60% in size. As to conditions: Potency: qHTS inhibition; outcome: qHTS inhibition. An outline of the steps:
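Recombinant human AChE (50 mU/mL in the enzyme mix) and human liver microsomes (0.25 mg/mL final) were preincubated with compound and NADPH (0.25 mg/mL final) for 30 min at 37 C. Acetylthiocholine/DTNB was then added; thiocholine was read colorimetrically after 10 min at room temperature.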

For experiment [5], the target named is Aromatase (Homo sapiens) (UniProt P11511). Nature of the experiment: qHTS assay to identify aromatase inhibitors (AID 743083; active = well fitted curve in the direction sought with a large enough effect in the repeat runs; an effect the other way counts as inactive or inconclusive; also: nearly all actives have a fitted effect of over 55% in size; also: potency is read from the fitted curve at half-maximal effect).
The target in experiment [6] is Aryl hydrocarbon receptor (Homo sapiens) (UniProt P35869). In words: qHTS assay to identify small molecule that activate the aryl hydrocarbon receptor (AhR) signaling pathway (AID 743085; active = well fitted curve in the direction sought with a large enough effect in the repeat runs; an effect the other way counts as inactive or inconclusive;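 also: HG2L7.5c1 human HepG2 liver cells with stably integrated DRE-driven firefly reporter; series mostly up to about 70 µM; nearly all actives have a fitted effect of over 15% in size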). An outline of the steps:
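Cell line HG2L7.5c1 (human hepatoma, 20× DRE-luc). Plated, 5 h 37C, compound/DMSO added, 24 h 37C. CellTiter-Fluor 30 min 37C → fluorescence; then ONE-Glo 30 min RT → luminescence.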

Aromatase (Homo sapiens), sequence (P11511 whole entry, looked up): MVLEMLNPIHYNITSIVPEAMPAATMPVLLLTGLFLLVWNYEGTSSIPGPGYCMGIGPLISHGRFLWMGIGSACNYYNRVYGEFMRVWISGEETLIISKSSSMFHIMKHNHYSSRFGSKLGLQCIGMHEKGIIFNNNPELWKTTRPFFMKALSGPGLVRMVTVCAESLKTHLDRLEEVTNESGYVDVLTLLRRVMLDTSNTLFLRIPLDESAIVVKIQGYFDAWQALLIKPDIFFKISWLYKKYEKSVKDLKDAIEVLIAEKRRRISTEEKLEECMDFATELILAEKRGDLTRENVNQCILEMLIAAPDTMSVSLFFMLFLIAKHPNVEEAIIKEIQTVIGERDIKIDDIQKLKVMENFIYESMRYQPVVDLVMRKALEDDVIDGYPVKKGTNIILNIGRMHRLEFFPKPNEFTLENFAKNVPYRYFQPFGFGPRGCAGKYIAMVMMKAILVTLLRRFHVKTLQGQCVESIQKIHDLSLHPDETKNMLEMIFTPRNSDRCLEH
Acetylcholinesterase (Homo sapiens), sequence (P22303 whole entry, looked up): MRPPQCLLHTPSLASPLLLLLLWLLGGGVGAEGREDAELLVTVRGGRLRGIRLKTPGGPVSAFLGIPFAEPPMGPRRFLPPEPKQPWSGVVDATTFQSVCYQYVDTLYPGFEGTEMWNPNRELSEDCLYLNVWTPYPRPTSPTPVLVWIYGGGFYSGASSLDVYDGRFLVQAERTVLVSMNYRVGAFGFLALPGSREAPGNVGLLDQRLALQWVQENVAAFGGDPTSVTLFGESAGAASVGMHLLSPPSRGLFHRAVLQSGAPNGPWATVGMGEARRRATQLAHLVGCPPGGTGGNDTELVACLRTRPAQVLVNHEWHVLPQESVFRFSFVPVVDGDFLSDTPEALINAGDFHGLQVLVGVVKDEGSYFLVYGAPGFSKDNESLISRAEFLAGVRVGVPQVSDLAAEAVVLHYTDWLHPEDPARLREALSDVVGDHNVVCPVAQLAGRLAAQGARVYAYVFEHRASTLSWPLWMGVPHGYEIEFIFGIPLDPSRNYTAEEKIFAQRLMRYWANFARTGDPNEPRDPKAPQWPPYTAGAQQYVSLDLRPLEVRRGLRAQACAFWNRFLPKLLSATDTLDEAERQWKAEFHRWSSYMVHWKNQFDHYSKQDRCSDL
Aryl hydrocarbon receptor (Homo sapiens), sequence (P35869 whole entry, looked up): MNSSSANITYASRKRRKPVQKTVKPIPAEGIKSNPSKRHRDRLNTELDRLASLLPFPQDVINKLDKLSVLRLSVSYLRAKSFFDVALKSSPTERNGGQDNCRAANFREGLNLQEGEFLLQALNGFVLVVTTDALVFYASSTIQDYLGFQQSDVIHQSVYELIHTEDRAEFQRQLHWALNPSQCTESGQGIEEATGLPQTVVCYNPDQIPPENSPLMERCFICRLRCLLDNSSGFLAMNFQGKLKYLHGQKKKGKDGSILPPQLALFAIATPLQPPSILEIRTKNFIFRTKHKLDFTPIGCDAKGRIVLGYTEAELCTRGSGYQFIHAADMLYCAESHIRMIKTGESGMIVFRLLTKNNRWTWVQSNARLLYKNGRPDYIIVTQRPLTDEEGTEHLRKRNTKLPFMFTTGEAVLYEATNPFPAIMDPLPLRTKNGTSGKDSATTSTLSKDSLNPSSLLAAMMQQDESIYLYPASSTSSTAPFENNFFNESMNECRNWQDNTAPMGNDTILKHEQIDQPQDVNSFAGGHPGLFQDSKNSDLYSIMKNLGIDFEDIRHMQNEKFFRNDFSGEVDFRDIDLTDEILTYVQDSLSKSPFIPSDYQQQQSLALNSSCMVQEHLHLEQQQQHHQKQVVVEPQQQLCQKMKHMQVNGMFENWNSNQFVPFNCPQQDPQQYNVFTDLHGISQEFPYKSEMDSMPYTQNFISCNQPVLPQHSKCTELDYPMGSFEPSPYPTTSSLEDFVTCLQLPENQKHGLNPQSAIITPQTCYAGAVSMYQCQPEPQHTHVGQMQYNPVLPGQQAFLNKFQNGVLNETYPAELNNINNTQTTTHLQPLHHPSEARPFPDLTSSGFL

Take `COC(=O)Nc1nc2ccc(C(=O)C3CC3)cc2[nH]1`: the Potency entry in experiment [1], in experiment [2], in experiment [3] and in experiment [4] was “inactive” each time.
Regarding `CCC(C)(CCC(C)C)C(=O)[O-].CCC(C)(CCC(C)C)C(=O)[O-].[Zn+2]` (centres undefined), the Potency entry in experiment [1], in experiment [2], in experiment [3] and in experiment [4] was “inactive” throughout.
On to `ClC(Cl)(Cl)c1ccc(C(Cl)(Cl)Cl)cc1`, for which the Potency result in experiment [5], in experiment [6], in experiment [1], in experiment [2], in experiment [3] and in experiment [4] was “inactive” throughout.
For the compound `CC(=O)N(CC(O)CO)c1c(I)c(C(=O)NCCO)c(I)c(C(=O)NCC(O)CO)c1I` (centres undefined), the Potency result in experiment [1], in experiment [2] and in experiment [4] was “inactive” each time.
As to `COc1ccc(CN(CCN(C)C)c2ccccn2)cc1`, the Potency result in experiment [1], in experiment [2], in experiment [3] and in experiment [4] was “inactive” each time.
With `CCCCCCC(C)O` (centres undefined), the Potency result in experiment [1], in experiment [2], in experiment [3] and in experiment [4] was “inactive” throughout.
For `COc1cc(C(=O)N2CCOCC2)cc(OC)c1OC`, the Potency result in experiment [1], in experiment [2], in experiment [3] and in experiment [4] was “inactive” throughout.
As to `CCCOC(=O)CCCCC(=O)OCCC`, the Potency entry in experiment [1], in experiment [2], in experiment [3] and in experiment [4] was “inactive” throughout.
As for `O=C1c2ccccc2C(=O)N1SC1CCCCC1`, the Potency in experiment [5] was 30.6 µM (active); in experiment [1], 39.9 µM (active) and inactive; in experiment [2], 31.7 µM (active) and inactive; in experiment [3], 22.4 µM (active) and inactive. Further, in experiment [4], the Potency entry was “inactive”.
In the case of `CCCCCCCCCc1ccc(OCCOCCO)cc1`, in experiment [5], the Potency was 21.1 µM (active). Also, the Potency entry in experiment [6], in experiment [1], in experiment [2], in experiment [3] and in experiment [4] was “inactive” in each case.
As to `CC(C(=O)O)c1ccc(/C=C2\CCCCC2=O)cc1` (centres undefined), the Potency entry in experiment [1], in experiment [2], in experiment [3] and in experiment [4] was “inactive” throughout.
For the compound `Cc1ccccc1OCC(O)CO` (centres undefined), the Potency entry in experiment [1], in experiment [2], in experiment [3] and in experiment [4] was “inactive” each time.
Turning to `CC(=O)CCc1ccccc1`, the Potency result in experiment [1], in experiment [2] and in experiment [4] was “inactive” each time.
As for `C=CCOCC(CC)(CO)COCC=C`, the Potency entry in experiment [1], in experiment [2], in experiment [3] and in experiment [4] was “inactive” in each case.
As for `O=C(O)C(=O)Nc1cccc(-c2nn[nH]n2)c1`, the Potency result in experiment [1], in experiment [2], in experiment [3] and in experiment [4] was “inactive” each time.
Regarding `COc1cc(O)c(C(=O)c2ccccc2)cc1S(=O)(=O)O`, the Potency result in experiment [1], in experiment [2] and in experiment [4] was “inactive” in each case.
For `Cc1cccc2ccccc12`, the Potency result in experiment [1], in experiment [2], in experiment [3] and in experiment [4] was “inactive” throughout.
With `O=C1NC(=O)c2ccccc21`, the Potency entry in experiment [1], in experiment [2], in experiment [3] and in experiment [4] was “inactive” each time.
Turning to `CC(CC(C#N)(c1ccccc1)C(C)C)N(C)C` (centres undefined), the Potency result in experiment [1], in experiment [2], in experiment [3] and in experiment [4] was “inactive” throughout.
On to `CCCCCCC(=O)O`, for which the Potency entry in experiment [1], in experiment [2] and in experiment [4] was “inactive” throughout.
As for `OC(CCCN1CCCCC1)(c1ccccc1)c1ccccc1`, the Potency result in experiment [1], in experiment [2] and in experiment [4] was “inactive” throughout.
With `CCC(CC)Nc1ccc(C)c(C)c1`, the Potency result in experiment [1], in experiment [2], in experiment [3] and in experiment [4] was “inactive” each time.
For `CCCCCCCCCCCCCCNCCO`, the Potency entry in experiment [1], in experiment [2], in experiment [3] and in experiment [4] was “inactive” each time.
As to `C=C[Si]1(C)O[Si](C)(C=C)O[Si](C)(C=C)O[Si](C)(C=C)O1` (centres undefined), the Potency entry in experiment [1], in experiment [2], in experiment [3] and in experiment [4] was “inactive” each time.
For the compound `O=C(O)c1cc2ccccc2nc1C(=O)O`, the Potency entry in experiment [1], in experiment [2], in experiment [3] and in experiment [4] was “inactive” each time.
For the compound `CCCCC(CC)COP(=O)(OCC(CC)CCCC)OCC(CC)CCCC` (centres undefined), the Potency entry in experiment [1], in experiment [2], in experiment [3] and in experiment [4] was “inactive” in each case.
As to `CCCN(C1CCN(C(=O)C2CCNCC2)CC1)[C@@H]1CCc2ccc(OC)cc2C1`, the Potency result in experiment [1], in experiment [2], in experiment [3] and in experiment [4] was “inactive” throughout.
For the compound `CC(=O)CC(=O)c1ccccc1`, the Potency result in experiment [1], in experiment [2] and in experiment [4] was “inactive” each time.
`Cc1c(C(C)C)c(=O)n(-c2ccccc2)n1C`: the Potency result in experiment [1], in experiment [2], in experiment [3] and in experiment [4] was “inactive” in each case.
With `C/C(Cl)=C/CCl`, the Potency result in experiment [1], in experiment [2], in experiment [3] and in experiment [4] was “inactive” each time.
